Test [1] can be described thus: antimalarial activity against Dd2 strain (AID 2302;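 active = growth inhibition above 50% at the single 2 µM test dose, taken to imply half-maximal potency below 2 µM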;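 also: 0% = DMSO untreated growth and 100% = chloroquine plus artemisinin killed control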). The following applies: P. falciparum Dd2 in RBCs, LDH growth readout, 72 h; at 2 µM; active compounds read high.
Test [2] is described as follows: human hepatoma cell viability loss – ATP luminescence, cytotoxicity control for P. falciparum antimalarial project, primary screen (AID 2303;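 active = inhibition above 50%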;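 also: 0% = DMSO wells and 100% = digitonin-killed cells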). The following applies: HepG2 viability, 24-48 h, at 10 µM, active compounds read high.
Test [3] deals with L-lactate dehydrogenase (Plasmodium falciparum (isolate CDC / Honduras)) (UniProt Q27743). Put plainly: PfLDH activity inhibition – cell lysate, 3D7 strain, counter-screen for P. falciparum growth inhibition project (AID 2304).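 Also: 0% = vehicle and 100% = reference inhibitor.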 To be noted: P. falciparum 3D7 crude extract, LDH APAD/NBT absorbance; at 2 µM; active compounds read high. (In general: A counterscreen serves to expose hits that act by an unwanted route or on another target.)

Test [4] is described as follows: inhibition of 3D7 malaria parasite growth – strain 3D7 (AID 2306).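 Also: 0% = DMSO wells and 100% = chloroquine plus artemisinin control wells.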 To be noted: P. falciparum 3D7 erythrocytic growth, LDH absorbance, 72 h; at 2 µM; active compounds read high.
Test [5] addresses Calcium-dependent protein kinase 1 (Plasmodium falciparum (isolate 3D7)) (UniProt P62344). Put plainly: PfCDPK1 kinase inhibitors, biochemical, TCAMS library (AID 1159585; cut-off not given, nearly all actives have IC50 up to about 0.98 µM;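 also: inhibitors leave more ATP so luminescence rises with inhibition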). To be noted: recombinant PfCDPK1, Kinase-Glo ATP depletion luminescence. (In general: Kinase-Glo measures the ATP left after a reaction by luminescence.)
The target in test [6] is Plasmodium falciparum protein kinase 6 (PK6, PF3D7_1337100) (UniProt Q8IDW1). Description: PfPK6 kinase inhibitors, biochemical, TCAMS library (AID 1159586). To be noted: recombinant PfPK6, Kinase-Glo ATP depletion luminescence.
Test [7] concerns the target Protein kinase 7 (PK7), Plasmodium falciparum 3D7 (PF3D7_0213400) (UniProt Q7YTF7). Put plainly: inhibition of Plasmodium PK7 catalytic activity – biochemical, TCAMS antimalarial set, Kinase-Glo luminescence (AID 1159587). The following applies: recombinant PfPK7, Kinase-Glo ATP depletion luminescence.
Test [8] concerns the target Calcium-dependent protein kinase 4 (Plasmodium falciparum (isolate 3D7)) (UniProt Q8IBS5). Put plainly: PfCDPK4 kinase inhibitors, biochemical, TCAMS library (AID 1159588; cut-off not given, nearly all actives have IC50 up to about 0.91 µM). To be noted: recombinant PfCDPK4, Kinase-Glo ATP depletion luminescence.

The term inhibition denotes the drop in the measured response relative to a control, in per cent.

A number with no mark means an inactive call. For some of these results: Results with a measured potency or affinity are listed apart. Calls of active or inactive are those of the source. Unless noted, no rule for the calls is given here.

L-lactate dehydrogenase (Plasmodium falciparum (isolate CDC / Honduras)), sequence (Q27743 whole entry, looked up): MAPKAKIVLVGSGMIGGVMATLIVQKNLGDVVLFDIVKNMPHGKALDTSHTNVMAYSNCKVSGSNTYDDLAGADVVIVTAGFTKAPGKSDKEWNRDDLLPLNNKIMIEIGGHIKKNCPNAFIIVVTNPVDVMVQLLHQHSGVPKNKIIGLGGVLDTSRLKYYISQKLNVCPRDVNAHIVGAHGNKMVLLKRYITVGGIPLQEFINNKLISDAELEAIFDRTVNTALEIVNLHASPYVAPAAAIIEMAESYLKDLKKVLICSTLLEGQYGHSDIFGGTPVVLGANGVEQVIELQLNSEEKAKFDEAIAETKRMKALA
Plasmodium falciparum protein kinase 6 (PK6, PF3D7_1337100), sequence (Q8IDW1 1-305): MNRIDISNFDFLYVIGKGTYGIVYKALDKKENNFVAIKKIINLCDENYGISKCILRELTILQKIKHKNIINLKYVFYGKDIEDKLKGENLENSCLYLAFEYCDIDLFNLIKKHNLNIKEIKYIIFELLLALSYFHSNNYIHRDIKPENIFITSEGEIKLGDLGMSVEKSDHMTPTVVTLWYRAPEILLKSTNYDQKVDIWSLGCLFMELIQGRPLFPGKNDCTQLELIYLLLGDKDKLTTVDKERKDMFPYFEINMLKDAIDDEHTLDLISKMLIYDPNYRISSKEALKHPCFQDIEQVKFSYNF
Protein kinase 7 (PK7), Plasmodium falciparum 3D7 (PF3D7_0213400), sequence (Q7YTF7 1-343): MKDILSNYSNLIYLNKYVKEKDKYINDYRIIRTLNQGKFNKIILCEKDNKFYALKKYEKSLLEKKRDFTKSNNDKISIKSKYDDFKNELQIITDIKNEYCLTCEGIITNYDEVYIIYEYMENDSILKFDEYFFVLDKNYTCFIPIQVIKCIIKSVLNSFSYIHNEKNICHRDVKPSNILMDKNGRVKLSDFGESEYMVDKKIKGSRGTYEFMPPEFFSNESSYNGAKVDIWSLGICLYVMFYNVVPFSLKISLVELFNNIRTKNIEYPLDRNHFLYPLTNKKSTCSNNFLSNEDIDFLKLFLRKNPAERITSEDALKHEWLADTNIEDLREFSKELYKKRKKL
Calcium-dependent protein kinase 1 (Plasmodium falciparum (isolate 3D7)), sequence (P62344 whole entry, looked up): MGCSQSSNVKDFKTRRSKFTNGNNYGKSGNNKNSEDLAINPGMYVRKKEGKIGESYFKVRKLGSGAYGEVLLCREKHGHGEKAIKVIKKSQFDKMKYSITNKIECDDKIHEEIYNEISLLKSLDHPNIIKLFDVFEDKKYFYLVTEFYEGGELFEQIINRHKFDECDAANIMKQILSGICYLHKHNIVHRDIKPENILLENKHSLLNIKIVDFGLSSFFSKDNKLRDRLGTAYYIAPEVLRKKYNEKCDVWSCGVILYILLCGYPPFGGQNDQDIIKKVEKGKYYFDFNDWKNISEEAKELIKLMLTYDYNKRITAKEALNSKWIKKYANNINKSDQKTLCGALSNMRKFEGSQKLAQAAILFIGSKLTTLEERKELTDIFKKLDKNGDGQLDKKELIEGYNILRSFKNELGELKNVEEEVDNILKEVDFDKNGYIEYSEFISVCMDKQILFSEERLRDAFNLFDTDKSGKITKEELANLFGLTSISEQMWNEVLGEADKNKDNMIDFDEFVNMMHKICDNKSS
Calcium-dependent protein kinase 4 (Plasmodium falciparum (isolate 3D7)), sequence (Q8IBS5 whole entry, looked up): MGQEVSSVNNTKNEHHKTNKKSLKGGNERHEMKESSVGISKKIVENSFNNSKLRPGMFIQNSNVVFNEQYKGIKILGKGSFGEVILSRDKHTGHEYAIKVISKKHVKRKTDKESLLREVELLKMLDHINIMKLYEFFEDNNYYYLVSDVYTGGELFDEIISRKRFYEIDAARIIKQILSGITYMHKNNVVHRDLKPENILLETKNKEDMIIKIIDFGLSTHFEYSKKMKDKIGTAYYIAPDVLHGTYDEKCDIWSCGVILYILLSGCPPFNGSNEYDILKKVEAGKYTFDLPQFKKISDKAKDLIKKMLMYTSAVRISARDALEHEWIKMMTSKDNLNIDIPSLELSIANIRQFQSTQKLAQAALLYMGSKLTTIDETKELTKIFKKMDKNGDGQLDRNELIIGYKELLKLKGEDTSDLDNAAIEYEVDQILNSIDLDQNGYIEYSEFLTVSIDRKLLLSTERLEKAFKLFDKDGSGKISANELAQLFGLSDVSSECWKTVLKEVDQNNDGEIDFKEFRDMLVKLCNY

Consider `CC[C@H](NC(=O)c1c(CC2CCN(CC(C)=O)CC2)c(-c2ccccc2)nc2ccccc12)c1ccccc1`, for which the growth inhibition in test [1] is 96% (active); in test [4], 97% (active). Further, the inhibition in test [2] was 7%; in test [3] it was 3%. In addition, the result in test [5], in test [6], in test [7] and in test [8] was inactive.
In the case of `CC1CCN(Cc2cccc(C(=O)NCc3ccc(F)c(-c4cccc(CN5CCN[C@@H](C)C5)c4)c3)c2)CC1`, the growth inhibition in test [1] is 64% (active); in test [4] it was 91% (active). Also, the inhibition in test [2] was 26%; in test [3], 2%. Further, the result in test [5], in test [6], in test [7] and in test [8] was inactive.
Turning to `CC(C)Nc1cc(C(=O)N[C@@H](Cc2ccccc2)[C@H](O)CNC2CCOCC2)c(F)c(N2CCCCS2(=O)=O)c1`, the growth inhibition in test [1] and in test [4] was 98% (active) throughout. In addition, the results for the inhibition in test [2] and in test [3] were 2% and -2%, respectively. In addition, the outcome in test [5], in test [6], in test [7] and in test [8] was inactive.
With `O=C(N[C@H]1CCN(Cc2ccc(OCCN3CCNCC3)c(Cl)c2)C1)c1ccc(Cl)c(Cl)c1`, the growth inhibition in test [1] was 5%; in test [4] it was 101% (active). Also, the values for the inhibition in test [2] and in test [3] were 50% (active) and -1%, respectively. For the same molecule, the outcome in test [5], in test [6], in test [7] and in test [8] was inactive.
For the molecule `COc1ccc(O)c(-c2sc(N=C(N)N)nc2-c2ccccc2)c1`, the results for the growth inhibition in test [1] and in test [4] were 96% (active) and 101% (active), respectively. For the same molecule, the inhibition in test [2] is 2%; in test [3] it was -2%. Also, the result in test [5], in test [6], in test [7] and in test [8] was inactive.
For the molecule `Cc1cc(OCCCN2CCN(CCN3CCOCC3)CC2)ccc1NC(=O)COc1ccc(Cl)cc1C(=O)c1cc(Cl)cc(C#N)c1`, the growth inhibition in test [1] was 78% (active); in test [4] it was 99% (active). Moreover, the inhibition was 30% in test [2] and -3% in test [3]. The outcome in test [5], in test [6], in test [7] and in test [8] was inactive.
Take `O=c1cc(NCCCNCc2[nH]c3cc(Cl)ccc3c2Cl)[nH]c2ccccc12`: the growth inhibition is 1% in test [1] and 91% (active) in test [4]. Also, the inhibition in test [2] was 5%; in test [3] it was -2%. For the same molecule, the outcome in test [5], in test [6], in test [7] and in test [8] was inactive.
As to `CC(Oc1ccc(Cl)cc1)C(=O)Nc1cc(C(F)(F)F)ccc1N1CCOCC1` (stereo not given), the growth inhibition in test [1] and in test [4] was 97% (active) throughout. The inhibition in test [2] is 14%; in test [3] it was -6%. Also, the result in test [5], in test [6], in test [7] and in test [8] was inactive.
Regarding `O=C(Nc1ccc(Br)cc1)N1CCC(n2c(-c3ccccc3)nc3cccnc32)CC1`, the growth inhibition is 86% (active) in test [1] and 90% (active) in test [4]. For the same molecule, the results for the inhibition in test [2] and in test [3] were 36% and 0%, respectively. Also, the result in test [5], in test [6], in test [7] and in test [8] was inactive.
For `O=C(Nc1ccc(N2CCN(Cc3ccccc3)CC2)cc1)c1cccs1`, the growth inhibition in test [1] is 86% (active); in test [4], 87% (active). Besides, the inhibition in test [2] was -1%; in test [3] it was 2%. Further, the result in test [5], in test [6], in test [7] and in test [8] was inactive.
In the case of `CC(C)NCc1ccc(-c2ccc(NC(=O)c3cccc(C#N)c3)cc2)cc1`, the growth inhibition in test [1] was 77% (active); in test [4], 99% (active). Besides, the inhibition in test [2] was 40%; in test [3], -2%. For the same molecule, the outcome in test [5], in test [6], in test [7] and in test [8] was inactive.
Regarding `Cn1c(-c2ccccc2)cc2c3c(N)nc(N)nc3ccc21`, the growth inhibition was 30% in test [1] and 100% (active) in test [4]. The values for the inhibition in test [2] and in test [3] were 27% and -2%, respectively. Besides, the result in test [5], in test [6], in test [7] and in test [8] was inactive.
Consider `CCCC(C)NC(=O)[C@H](Cc1ccccc1)NC(=O)c1ccc(O)c(-c2ccc(OC)cc2)c1` (stereo not given in full), for which the growth inhibition in test [1] was 1%; in test [4] it was 85% (active). In addition, the inhibition in test [2] was 12%; in test [3], 2%. In addition, the result in test [5], in test [6], in test [7] and in test [8] was inactive.
Regarding `COc1cc2c(cc1OC)C(C(=O)Nc1cc(OC)c(OC)c(OC)c1)C(c1ccc(SC)cc1)N(C)C2=O` (stereo not given), the growth inhibition was 64% (active) in test [1] and 97% (active) in test [4]. In addition, the inhibition is 14% in test [2] and 2% in test [3]. In addition, the result in test [5], in test [6], in test [7] and in test [8] was inactive.
In the case of `CCOc1ccc2nc(C)cc(NN=Cc3ccncc3)c2c1`, the growth inhibition was 78% (active) in test [1] and 99% (active) in test [4]. Also, the figures for the inhibition in test [2] and in test [3] were 8% and 0%, respectively. The result in test [5], in test [6], in test [7] and in test [8] was inactive.
For `CC(=O)N1c2ccccc2C(C)=CC1(C)C`, the figures for the growth inhibition in test [1] and in test [4] were 11% and 97% (active), respectively. The inhibition in test [2] is 3%; in test [3], 1%. Moreover, the outcome in test [5], in test [6], in test [7] and in test [8] was inactive.
Consider `CC(C)Sc1nc2c(c(=O)n1Cc1ccco1)C1(CCCCC1)Cc1ccccc1-2`, for which the growth inhibition is 99% (active) in test [1] and 100% (active) in test [4]. Further, the inhibition was 10% in test [2] and 0% in test [3]. Also, the result in test [5], in test [6], in test [7] and in test [8] was inactive.
Turning to `COc1ccc(C(=O)NC(Nc2ccc([N+](=O)[O-])cc2)C(Cl)(Cl)Cl)cc1` (stereo not given), the growth inhibition in test [1] was 83% (active); in test [4], 95% (active). Moreover, the inhibition is 15% in test [2] and 1% in test [3]. The outcome in test [5], in test [6], in test [7] and in test [8] was inactive.
With `CCc1ccc(NC(=O)c2ccc(CN3CCCN(Cc4cccc(O)c4)CC3)cc2)cc1`, the growth inhibition in test [1] was 55% (active); in test [4], 100% (active). Besides, the inhibition in test [2] was 51% (active); in test [3], 0%. The outcome in test [5], in test [6], in test [7] and in test [8] was inactive.
As to `CC(C)CCN1CCCN(Cc2ccc(C(=O)Nc3ccc(C(C)(C)C)cc3)cc2)CC1`, the figures for the growth inhibition in test [1] and in test [4] were 12% and 92% (active), respectively. The inhibition in test [2] is 49%; in test [3], -1%. Further, the result in test [5], in test [6], in test [7] and in test [8] was inactive.

The values above are taken from PubChem BioAssay.
